Hit rate of the full screen: of about 310,000 compounds, about 18,000 (5.8%) were called active. Another 22% or so got no clear call; they are omitted. The full list was thinned out, with actives kept by preference. A number with no mark means an inactive call. The call rests on the fitted dose curve; in most records, active means well fitted inhibition curve with a large enough effect; inconclusive means small, poorly fitted or top-dose-only effect, or another doubt; inactive means no such curve, though single readings can be large or run the other way.
Test: Primary qHTS for delayed death inhibitors of the malarial parasite plastid, 48 hour incubation
Conditions: P. falciparum luciferase growth in erythrocytes; series mostly up to 28.7 µM; activity change, negative = inhibition: at the top concentration
Summary of the method: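 Erythrocytes infected with P. falciparum carrying an integrated firefly luciferase reporter (2% hematocrit, 0.1% parasitemia final) were exposed to compounds in RPMI 1640 with 0.5% Albumax at 37 C, 5% CO2. Growth inhibition was scored as reduced luminescence.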
On the % scale 0 is the no-effect control and ±100 the full control effect; potency means the concentration at half of the fitted maximal effect.

Row | SMILES | activity change, negative = inhibition | Potency
1 | O=C(Nc1nnc(S(=O)(=O)N2CCOCC2)s1)c1cccc(Br)c1 | -13.8% | –
2 | CCOCCOC(=O)C1=C(C)NC(=O)NC1c1ccc2c(c1)OCO2 (configuration not stated) | 10% | –
3 | Cc1ccc(NC(=O)CN(C)C(=O)c2ccc(Br)o2)cc1 | 4.06% | –
4 | COc1cc(/C=N/NC(=O)Cc2ccccc2)cc(OC)c1OC | 6.42% | –
5 | CCCCN(C(=O)c1nn(C)c(=O)c2ccccc12)c1c(N)n(CCC)c(=O)[nH]c1=O | 14.8% | –
6 | CN(C)CCNc1ccc(-c2n[nH]c(=O)c3ccccc23)cc1[N+](=O)[O-] | 18.1% | –
7 | O=C(Cn1c(-c2ccc(Cl)cc2)noc1=O)N1CCN(c2ccccc2F)CC1 | – | 11.7 µM (active)
8 | CC(C)N(C(=O)c1ccc(-c2ccccc2F)cc1)C(C)C | – | 10.4 µM (active)
9 | CCOC(=O)C1=C(COC(=O)[C@H](C)NS(=O)(=O)c2ccccc2F)NC(=O)NC1C (some centres not stated) | -17.8% | –
10 | CCC(=O)Nc1ccc2c(c1)nc(CCN1CCN(c3ccccn3)CC1)n2C | 6.45% | –
11 | N#Cc1cccc(OC(=O)c2ccc3c(=O)n4c(nc3c2)CCC4)c1 | 6.32% | –
12 | S=C(NCCCc1ccccc1)Nc1ccc(Br)cc1 | -6.46% | –
13 | CCOc1ccc(CCNC(=O)CCc2nnc3ccc(N4CCCC4)nn23)cc1OCC | -17.1% | –
14 | C=CCCC(=O)Nc1nc(C)c(-c2csc(Nc3ccc(Cl)cc3)n2)s1 | – | 1.47 µM (active)
15 | c1ccc2c(NCC3CCCO3)nc(-c3ccncc3)nc2c1 (configuration not stated) | – | 13.1 µM (active)
16 | CCN(CC(=O)N1CCCC1)S(=O)(=O)c1ccc(F)cc1 | 78.3% | –
17 | COc1cc(CC(=O)Nc2nc(-c3ccc(F)c(F)c3)cs2)cc(OC)c1OC | -25.2% | –
18 | COc1ccc(/C=N/Nc2nc(-c3ccc(C)cc3)c(C#N)c(=O)[nH]2)cc1 | -6.4% | –
19 | COC(=O)c1ccc(CSc2ccc(S(=O)(=O)N3CCCCC3)cn2)cc1 | -17.8% | –
20 | COc1cc(Cl)c(C)cc1NC(=O)CN1CCCCCC1 | 3.43% | –
21 | O=S(=O)(NC1CCCCC1N1CCC(O)CC1)c1ccc(Cl)cc1 (configuration not stated) | 19.7% | –
22 | O=C(COc1ccc(Cl)cc1)NC(=S)Nc1ccccc1N1CCOCC1 | 12.9% | –
23 | CCOC(=O)N1CCN(S(=O)(=O)c2ccc(Br)cc2)CC1 | 37.3% | –
24 | O=C(C1=C[C@H](c2ccc(C(F)(F)F)cc2)C[C@H](OCc2ccc(CO)cc2)O1)N1CCN(Cc2ccccc2)CC1 | – | 3.7 µM (active)
25 | Cc1ccc(-c2cc(C(=O)NCc3cn(C)nc3C)c3cc(Br)ccc3n2)cc1 | – | 2.94 µM (active)
26 | CC(=O)c1c(C)[nH]c(C(=O)CN2C(=O)NC(C)(C)C2=O)c1C | 16.6% | –

Row | SMILES | activity change, negative = inhibition | Potency
27 | CCn1nccc1C(=O)Nc1ccc(Cl)c(Cl)c1 | 28.2% | –
28 | CC(C)(C)c1ccc(C(CC(=O)O)NS(=O)(=O)Cc2ccccc2)cc1 (configuration not stated) | 20.6% | –
29 | Cc1cc(C)c2c(-c3ccc(F)cc3)c(C#N)c(=O)n(C)c2n1 | -0.519% | –
30 | Cc1ccc(N(Cc2ccc(C(=O)Nc3ccccc3C(=O)NCc3ccco3)cc2)S(C)(=O)=O)cc1C | – | 3.7 µM (active)
31 | CCCCSCCCNC(=O)C1CCC(CNS(=O)(=O)c2ccc(NC(C)=O)cc2)CC1 (configuration not stated) | 0% | –
32 | COc1ccccc1-n1ccnc(SCC(=O)NC2CCCCC2)c1=O | -14.1% | –
33 | O=C(c1ccc(Cl)c(Cl)c1)N1CCCC1 | 18.7% | –
34 | COc1cccc(NC(=O)N2CCC(NC(=O)C(Cc3cccc(C)c3)NC(C)=O)CC2)c1 (configuration not stated) | -8.06% | –
35 | COc1ccc(C(=O)N2CCN(c3ccc(C(C)=O)cc3F)CC2)cc1S(=O)(=O)NC1CC1 | 17.8% | –
36 | CN(C(=O)CC1C(=O)NCCN1Cc1ccc2ccccc2c1)C1CCOCC1 (configuration not stated) | -7.75% | –
37 | O=C(Nc1ccc2c(c1)CCC2)c1cccc(S(=O)(=O)Nc2ccccc2Cl)c1 | -1.32% | –
38 | O=C(c1cc(-c2ccc(Cl)cc2)on1)N1CCN(c2ccccc2)CC1 | 109% | –
39 | O=C(NCCc1ccccn1)c1nc(Cn2cc([N+](=O)[O-])cn2)no1 | 30.2% | –
40 | CC(C)(C)c1cc(NC(=O)NN2CCOCC2)nn1-c1c(Cl)cc(Cl)cc1Cl | – | 10.4 µM (active)
41 | Cc1ccc(CNC(=O)c2c(-c3ccccc3)noc2C)cc1 | 2.95% [at 0.00184 µM] | –
42 | COc1ccc(C2=NN(C(=O)c3ccccc3C(=O)O)C(c3ccccc3O)C2)cc1 (configuration not stated) | 8.81% | –
43 | O=C(COc1cccc2ccccc12)Nc1cc(S(=O)(=O)N2CCOCC2)ccc1N1CCOCC1 | – | 11.7 µM (active)
44 | Cc1ccc(Cn2c(SCC(=O)N/N=C/c3ccccc3OCC(=O)O)nc3ccccc32)cc1 | 7.08% | –
45 | O=C(CSc1nnc2c(n1)[nH]c1ccccc12)NC1CCCCC1 | 0% | –
46 | O=C(O)CN1CCN(C(c2ccccc2)c2ccccc2)CC1 | -9.74% | –
47 | Cc1cc(C)c(C#N)c(SCc2ccccc2C(=O)O)n1 | 31.1% | –
48 | CC(=O)Nc1ccc(/C=N/NC(=O)c2cccs2)cc1 | 476% | –
49 | CN1C/C(=C/c2cccs2)C(=O)/C(=C\c2cccs2)C1 | -48.2% | –
50 | C[n+]1cc(-c2ccccc2)oc1-c1ccccc1 | 79.7% | –
51 | COc1ccc(NS(=O)(=O)c2cc(NC(=O)/C=C/c3cc(OC)c(OC)c(OC)c3)ccc2N2CCCCC2)cc1 | – | 1.17 µM (active)
52 | COc1ccc(CNC(=O)CN(C(=O)c2csnn2)c2cnc3ccccc3c2)cc1 | 13.2% | –

Source: PubChem BioAssay AID504832 (National Center for Advancing Translational Sciences (NCATS), 2011)
